Assay [1] in a line: qHTS assay to identify small molecule antagonists of the glucocorticoid receptor (GR) signaling pathway - cell viability counter screen (AID 720693). Also: nearly all actives have a fitted effect of over 55% in size. Also: potency is read from the fitted curve at half-maximal effect.
The nature of assay [2]: qHTS assay for identifying genotoxic compounds that show differential cytotoxicity against isogenic chicken DT40 cell lines with known DNA damage response pathways - wild type cell line (AID 743012). Also: potency is read from the fitted curve at half-maximal effect; nearly all actives have a fitted effect of over 60% in size. A digest of the protocol:
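Parental DNA repair-proficient DT40 cells, 300 per well, were pre-incubated ~0.5 h at 37 C/5% CO2, pin-dosed with compounds in DMSO, then incubated 40 h. Viability was read as CellTiter-Glo luminescence after 30 min at room temperature.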
In general terms: In qHTS, concentration-response curves come from the screen itself.

Assay [3] is described as follows: qHTS assay for identifying genotoxic compounds that show differential cytotoxicity against isogenic chicken DT40 cell lines with known DNA damage response pathways - Rev3 mutant cell line (AID 743014). Also: potency is read from the fitted curve at half-maximal effect; nearly all actives have a fitted effect of over 55% in size.
Assay [4] is described as follows: qHTS assay for identifying genotoxic compounds that show differential cytotoxicity against isogenic chicken DT40 cell lines with known DNA damage response pathways - Rad54/Ku70 mutant cell line (AID 743015). Also: potency is read from the fitted curve at half-maximal effect; nearly all actives have a fitted effect of over 60% in size.
Assay [5] deals with Androgen receptor (Homo sapiens) (UniProt P10275). Put plainly: qHTS assay to identify small molecule antagonists of the androgen receptor (AR) signaling pathway (AID 743035; active = well fitted inhibition curve with a large enough effect in the signal ratio in the repeat runs, not every such curve was filed as active; the % refers to the signal ratio). In outline:
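HEK293 cells stably carrying a UAS-driven beta-lactamase reporter (AR-UAS-bla GripTite) were plated for 4 h at 37C, then given compound and the agonist R1881 and incubated 16 h. Reporter activity was read by LiveBLAzer B/G FRET fluorescence after 2 h at room temperature.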

The target is the same in assay [6]. Put plainly: qHTS assay to identify small molecule agonists of the androgen receptor (AR) signaling pathway (AID 743036; active = well fitted activation curve with a large enough effect in the signal ratio in the repeat runs, with a control signal flat, not every such curve was filed as active; the % refers to the signal ratio). In outline: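 Cell-based FRET reporter assay: HEK293 line with a UAS-beta-lactamase construct, compounds added in DMSO, 16 h exposure at 37C, then 2 h substrate step at room temperature and fluorescence intensity read.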
Assay [7] shares this target. Put plainly: qHTS assay to identify small molecule agonists of the androgen receptor (AR) signaling pathway using the MDA cell line (AID 743040; also: nearly all actives have a fitted effect of over 20% in size). In outline: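 Luminescence from ONE-Glo, read after 30 min at room temperature, reflects MMTV-driven luciferase in MDA-kb2 cells (AR- and GR-responsive). Treatment lasted 16 h at 37C, 0% CO2.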
The target in assay [8] is Estrogen receptor (Homo sapiens) (UniProt P03372). Put plainly: qHTS assay to identify small molecule antagonists of the estrogen receptor alpha (ER-alpha) signaling pathway (AID 743069; active = well fitted curve in the direction sought with a large enough effect in the signal ratio in the repeat runs, not every such curve was filed as active; the % refers to the signal ratio). A digest of the protocol:
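Estradiol-stimulated ER-alpha-UAS-bla HEK293 cells, 18 hr compound exposure at 37C. LiveBLAzer B/G substrate, 2 hr RT, fluorescence read.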

Assay [9] is described as follows: qHTS assay to identify small molecule antagonists of the estrogen receptor alpha (ER-alpha) signaling pathway - cell viability counter screen (AID 743074; calls by dose curve;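 also: HEK293 cells carrying ER-alpha-UAS-bla reporter stimulated with 17beta-estradiol; nearly all actives have a fitted effect of over 45% in size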).
Assay [10] has as its target Estrogen receptor (Homo sapiens) (UniProt P03372). Put plainly: qHTS assay to identify small molecule agonists of the estrogen receptor alpha (ER-alpha) signaling pathway (AID 743075; calls by dose curve; also: potency is read from the fitted curve at half-maximal effect).
Assay [11] has as its target Aromatase (Homo sapiens) (UniProt P11511). Put plainly: qHTS assay to identify aromatase inhibitors (AID 743083). Also: nearly all actives have a fitted effect of over 55% in size. Also: potency is read from the fitted curve at half-maximal effect.
The nature of assay [12]: qHTS assay to identify small molecule antagonists of the thyroid receptor (TR) signaling pathway - cell viability counter screen (AID 743064). Also: nearly all actives have a fitted effect of over 50% in size. Also: potency is read from the fitted curve at half-maximal effect. A digest of the protocol:
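In rat pituitary GH3.TRE-Luc reporter cells co-exposed to compound and 1 nM T3 for 23.5 h, cytotoxicity was assessed with CellTiter-Fluor in the same wells, read by fluorescence.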

The nature of assay [13]: qHTS assay to identify small molecule antagonists of the thyroid receptor (TR) signaling pathway (AID 743065). Also: nearly all actives have a fitted effect of over 55% in size. Also: potency is read from the fitted curve at half-maximal effect. In outline:
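GH3.TRE-Luc rat pituitary cells carrying two TR response elements driving luciferase were plated for 4 h, given compound plus 1 nM T3 (final), and incubated 23.5 h at 37 C. ONE-Glo luminescence measured reporter inhibition; CellTiter-Fluor fluorescence tracked cytotoxicity.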

Assay [14] concerns thyroid hormone receptor (rat, GH3 cells). In words: qHTS assay to identify small molecule agonists of the thyroid receptor (TR) signaling pathway (AID 743066; calls by dose curve).
For assay [15], the target named is Estrogen receptor (Homo sapiens) (UniProt P03372). In words: qHTS assay to identify small molecule agonists of the estrogen receptor alpha (ER-alpha) signaling pathway using the BG1 cell line (AID 743079). Also: nearly all actives have a fitted effect of over 20% in size. The conditions noted are these: BG1Luc4E2 cells, ERE-luciferase agonist, 22 h; activation: at 70.3 µM (top of the series).
Estrogen receptor (Homo sapiens), sequence (P03372 whole entry, looked up): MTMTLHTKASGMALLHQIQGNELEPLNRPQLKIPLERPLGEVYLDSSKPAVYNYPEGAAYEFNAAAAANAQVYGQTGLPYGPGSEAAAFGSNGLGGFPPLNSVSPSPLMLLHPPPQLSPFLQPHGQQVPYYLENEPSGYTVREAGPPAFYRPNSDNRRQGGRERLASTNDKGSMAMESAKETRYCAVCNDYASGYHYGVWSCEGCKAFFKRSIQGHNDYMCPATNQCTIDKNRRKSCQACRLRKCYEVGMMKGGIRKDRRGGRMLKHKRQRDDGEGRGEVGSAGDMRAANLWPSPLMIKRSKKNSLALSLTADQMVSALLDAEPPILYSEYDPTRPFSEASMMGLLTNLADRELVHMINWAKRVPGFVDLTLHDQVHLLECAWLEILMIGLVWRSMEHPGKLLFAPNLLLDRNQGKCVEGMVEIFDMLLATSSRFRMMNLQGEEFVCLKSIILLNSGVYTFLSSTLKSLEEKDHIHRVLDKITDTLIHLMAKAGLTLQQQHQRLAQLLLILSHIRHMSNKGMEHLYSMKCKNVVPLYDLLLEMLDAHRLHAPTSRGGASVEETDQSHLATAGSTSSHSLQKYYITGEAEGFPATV
Assay [16] in a line: qHTS assay to identify small molecule antagonists of the estrogen receptor alpha (ER-alpha) signaling pathway using the BG1 cell line (AID 743080; calls by dose curve;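 also: BG1 cells stimulated with 17beta-estradiol alongside compound; nearly all actives have a fitted effect of over 25% in size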). As to conditions: BG1Luc4E2 ERE-luciferase antagonist mode, luminescence; activity change, negative = inhibition: at 70.3 µM (top of the series). A digest of the protocol:
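BG1-Luc-4E2 cells (endogenous full-length ER-alpha, stable 4×ERE-luciferase) were starved 5 days in phenol-red-free medium with 10% charcoal-stripped FBS, plated 24 h, then given compound plus 17beta-estradiol for 21.5 h at 37 C; ONE-Glo luminescence read after 30 min.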

The nature of assay [17]: qHTS assay to identify small molecule antagonists of the estrogen receptor alpha (ER-alpha) signaling pathway using the BG1 cell line - cell viability counter screen (AID 743081).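 Also: compound given together with 17beta-estradiol as the ER stimulus; nearly all actives have a fitted effect of over 45% in size.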 Also: potency is read from the fitted curve at half-maximal effect.
A short description of assay [18]: qHTS assay to identify small molecule antagonists of the androgen receptor (AR) signaling pathway - cell viability counter screen (AID 743033; also: nearly all actives have a fitted effect of over 45% in size).
Assay [19] in a line: qHTS assay to identify small molecule antagonists of the androgen receptor (AR) signaling pathway using the MDA cell line - cell viability counter screen (AID 743041; also: nearly all actives have a fitted effect of over 45% in size; also: potency is read from the fitted curve at half-maximal effect). In outline:
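Viability counter screen run alongside the AR antagonist reporter: cells seeded 5 h before compound, R1881 added, 16 h incubation at 37C without CO2, fluorescent CellTiter-Fluor signal quantified.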

In assay [20] the target is Androgen receptor (Homo sapiens) (UniProt P10275). Put plainly: qHTS assay to identify small molecule antagonists of the androgen receptor (AR) signaling pathway using the MDA cell line (AID 743042; also: nearly all actives have a fitted effect of over 55% in size). A digest of the protocol: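 MDA-kb2 cells (human breast carcinoma, stably carrying an MMTV-luciferase reporter responsive to AR and GR) were plated at 3,000 cells/well and preincubated 5 hr at 37C, then given compound plus R1881 agonist for 16 h. ONE-Glo luminescence was read.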
Androgen receptor (Homo sapiens), sequence (P10275 whole entry, looked up): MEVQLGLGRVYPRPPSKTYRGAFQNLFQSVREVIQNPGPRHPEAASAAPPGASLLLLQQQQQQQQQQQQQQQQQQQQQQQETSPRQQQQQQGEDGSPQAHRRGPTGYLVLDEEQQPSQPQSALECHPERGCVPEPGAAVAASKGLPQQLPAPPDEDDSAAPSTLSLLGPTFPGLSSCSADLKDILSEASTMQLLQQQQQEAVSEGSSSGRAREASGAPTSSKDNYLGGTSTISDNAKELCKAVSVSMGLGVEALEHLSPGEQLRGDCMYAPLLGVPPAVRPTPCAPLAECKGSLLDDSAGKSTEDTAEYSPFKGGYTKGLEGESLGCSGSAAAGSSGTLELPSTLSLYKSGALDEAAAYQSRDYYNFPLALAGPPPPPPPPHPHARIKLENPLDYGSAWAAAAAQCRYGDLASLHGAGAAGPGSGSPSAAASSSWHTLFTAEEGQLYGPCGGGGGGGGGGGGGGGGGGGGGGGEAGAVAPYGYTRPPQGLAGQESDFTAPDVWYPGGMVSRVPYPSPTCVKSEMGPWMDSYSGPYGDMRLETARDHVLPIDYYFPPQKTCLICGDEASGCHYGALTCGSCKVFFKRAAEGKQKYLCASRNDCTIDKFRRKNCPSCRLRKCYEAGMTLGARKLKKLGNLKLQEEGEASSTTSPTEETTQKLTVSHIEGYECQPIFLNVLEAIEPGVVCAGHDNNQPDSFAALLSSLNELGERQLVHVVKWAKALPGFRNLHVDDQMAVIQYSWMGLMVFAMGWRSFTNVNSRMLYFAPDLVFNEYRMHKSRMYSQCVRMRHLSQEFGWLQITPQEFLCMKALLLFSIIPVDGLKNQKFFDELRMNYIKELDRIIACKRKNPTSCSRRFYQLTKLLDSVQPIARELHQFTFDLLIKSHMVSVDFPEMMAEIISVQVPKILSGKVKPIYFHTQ

“And” between values parts separate entries of the source, which are not always exact repeats. Equal entries are not always repeated. Inconclusive results are not listed. The source made the active and inactive calls. Unless noted, calls follow the shape of the dose curve; as a rule, active = well fitted curve in the direction sought with a large enough effect in the repeat runs; inconclusive = weak or mixed curves; inactive = no such curve, though single readings can be large; an effect the other way counts as inactive or inconclusive.

Aromatase (Homo sapiens), sequence (P11511 whole entry, looked up): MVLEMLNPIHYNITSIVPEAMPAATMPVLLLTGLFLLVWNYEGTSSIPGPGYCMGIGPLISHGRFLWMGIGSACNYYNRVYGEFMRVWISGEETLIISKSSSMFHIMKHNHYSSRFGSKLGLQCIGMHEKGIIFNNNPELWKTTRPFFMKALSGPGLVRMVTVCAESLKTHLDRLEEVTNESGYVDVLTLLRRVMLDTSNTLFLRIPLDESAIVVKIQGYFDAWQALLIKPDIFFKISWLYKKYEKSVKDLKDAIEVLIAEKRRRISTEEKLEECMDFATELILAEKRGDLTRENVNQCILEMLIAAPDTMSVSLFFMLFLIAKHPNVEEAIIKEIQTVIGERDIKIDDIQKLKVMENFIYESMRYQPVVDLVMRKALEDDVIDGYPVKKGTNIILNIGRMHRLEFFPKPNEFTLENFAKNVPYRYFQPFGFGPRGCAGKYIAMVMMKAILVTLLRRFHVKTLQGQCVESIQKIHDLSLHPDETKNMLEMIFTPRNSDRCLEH

Turning to `COc1ccccc1OCCNCC(O)COc1cccc2[nH]c3ccccc3c12` (centres undefined), the Potency result in assay [1], in [5], in assay [7], in assay [8], in assay [9] and in [10] was “inactive” in each case. Besides, the Potency result in assay [11] is “inactive”. The Potency was 26.6 µM (active) in [2], 29.8 µM (active) in assay [3] and 29.8 µM (active) in [4]. In addition, the compound was classed as inactive in [6].
As for `CCC(=O)OCCc1ccccc1`, the Potency result in assay [1], in assay [12], in [13], in assay [14], in assay [8] and in [9] was “inactive” in each case. Besides, the Potency entry in assay [10], in assay [15], in [16] and in assay [17] was “inactive” each time. Moreover, the Potency in assay [2] is 18.5 µM (active); in assay [3] it was 23.3 µM (active); in [4] it was 41.4 µM (active).
Take `Nc1ccc2cc3ccc(N)cc3nc2c1`: the Potency was 19 µM (active) in assay [1]; 2.66 µM (active) and 5.45 µM (active) in assay [2]; 2.98 µM (active) and 2.73 µM (active) in assay [3]; 1.33 µM (active) and 1.37 µM (active) in assay [4]; 16.8 µM (active) and 6.11 µM (active) in assay [11]. For the same compound, the Potency entry in assay [7], in assay [14] and in assay [9] was “inactive” in each case.
Consider `COC(=O)NCCC[Si](OC)(OC)OC`, for which the Potency entry in assay [1], in assay [18], in assay [19], in [13], in assay [14] and in assay [9] was “inactive” throughout. The Potency entry in [17] and in [11] was “inactive” throughout. For the same compound, the Potency in [2] was 61.1 µM (active); in [3] it was 68.6 µM (active).
Consider `CCN(CC)CCOC(=O)C1(C2CCCCC2)CCCCC1`, for which the Potency result in assay [1], in [7], in assay [20], in assay [14], in assay [8] and in [9] was “inactive” in each case. In addition, the Potency entry in assay [10], in [15], in assay [16] and in assay [17] was “inactive” each time. The Potency in assay [2] is 26.6 µM (active); in [3], 21.1 µM (active); in assay [4], 23.7 µM (active); in assay [11], 29.8 µM (active). For the same compound, the outcome in assay [6] was inactive.
On to `NC1(c2ccc(-c3nc4ccn5c(=O)[nH]nc5c4cc3-c3ccccc3)cc2)CCC1`, for which the Potency entry in assay [1], in assay [15], in assay [17] and in assay [11] was “inactive” each time. Besides, the Potency was 1.19 µM (active) in assay [2]; 5.31 µM (active) in [3]; 1.33 µM (active) in assay [4]; 13.3 µM (active) in assay [12]; 21.3 µM [activator] (active) in assay [10].
Take `Cc1cc(Nc2ccc(O)cc2)ccc1N`: the Potency entry in assay [1], in [18], in assay [14] and in assay [9] was “inactive” throughout. The Potency in assay [2] is 15.3 µM (active); in assay [3], 13.6 µM (active); in [4], 13.6 µM (active); in assay [12] it was 12.1 µM (active); in [13], 7.66 µM (active); in assay [17], 54.2 µM (active). Besides, the Potency in assay [11] was 27.2 µM (active).
Regarding `CC(C(O)c1ccccc1)N(C)CCOC(c1ccccc1)c1ccccc1` (centres undefined), the Potency result in assay [1], in assay [8], in assay [10] and in assay [16] was “inactive” throughout. Besides, the Potency in assay [2] was 5.31 µM (active); in assay [3], 8.41 µM (active); in assay [4] it was 9.44 µM (active); in assay [19] it was 26.6 µM (active); in [12], 11.9 µM (active); in assay [11], 29.8 µM (active).
As to `C1CC(COCC2CO2)CCC1COCC1CO1` (centres undefined), the Potency result in assay [1], in assay [18], in assay [14], in [9], in assay [10] and in [15] was “inactive” in each case. Further, the Potency result in [16] and in assay [17] was “inactive” each time. In addition, the Potency was 30.6 µM (active) in [2], 6.86 µM (active) in assay [3], 19.3 µM (active) in [4] and 61.1 µM (active) in [13].

The values above are taken from PubChem BioAssay (Tox21).
